Data taken from the supplement of paper PMC12282887.
± gives the standard deviation of the averaged measurements.

Tested on: E. coli BW25113 marRABp lux reporter
Experiment: promoter activity interaction Z-score (Lux/OD deviation from empty-vector control); higher = stronger promoter induction by the compound
Method: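 E. coli BW25113 (wild type or ΔmarA/ΔsoxS/Δrob) carrying pTU175 luxCDABE promoter reporters was grown in LB in 384-well plates at 37°C with each of 94 compounds at 4 two-fold concentrations, in biological duplicates. Luminescence and OD600 were read every 30 min for 12 h and integrated as AUC over 8 h (0-8 h WT, 1-9 h mutants). Lux AUC was divided by OD AUC; the interaction score is the residual of a Huber robust fit of each promoter against the empty-vector control, then Z-transformed per promoter.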

| Compound | promoter activity interaction Z-score (0.29 µg/ml, genetic background: wild type) | promoter activity interaction Z-score (0.29 µg/ml, genetic background: ΔmarA) | promoter activity interaction Z-score (0.29 µg/ml, genetic background: Δrob) | promoter activity interaction Z-score (0.29 µg/ml, genetic background: ΔsoxS) | promoter activity interaction Z-score (0.58 µg/ml, genetic background: wild type) | promoter activity interaction Z-score (0.58 µg/ml, genetic background: ΔmarA) | promoter activity interaction Z-score (0.58 µg/ml, genetic background: Δrob) | promoter activity interaction Z-score (0.58 µg/ml, genetic background: ΔsoxS) | promoter activity interaction Z-score (1.2 µg/ml, genetic background: wild type) | promoter activity interaction Z-score (1.2 µg/ml, genetic background: ΔmarA) | promoter activity interaction Z-score (1.2 µg/ml, genetic background: Δrob) | promoter activity interaction Z-score (1.2 µg/ml, genetic background: ΔsoxS) | promoter activity interaction Z-score (2.3 µg/ml, genetic background: wild type) | promoter activity interaction Z-score (2.3 µg/ml, genetic background: ΔmarA) | promoter activity interaction Z-score (2.3 µg/ml, genetic background: Δrob) | promoter activity interaction Z-score (2.3 µg/ml, genetic background: ΔsoxS) | promoter activity interaction Z-score (3.2 µg/ml, genetic background: wild type) | promoter activity interaction Z-score (3.2 µg/ml, genetic background: ΔmarA) | promoter activity interaction Z-score (3.2 µg/ml, genetic background: Δrob) | promoter activity interaction Z-score (3.2 µg/ml, genetic background: ΔsoxS) | promoter activity interaction Z-score (6.3 µg/ml, genetic background: wild type) | promoter activity interaction Z-score (6.3 µg/ml, genetic background: ΔmarA) | promoter activity interaction Z-score (6.3 µg/ml, genetic background: Δrob) | promoter activity interaction Z-score (6.3 µg/ml, genetic background: ΔsoxS) | promoter activity interaction Z-score (12.7 µg/ml, genetic background: wild type) | promoter activity interaction Z-score (12.7 µg/ml, genetic background: ΔmarA) | promoter activity interaction Z-score (12.7 µg/ml, genetic background: Δrob) | promoter activity interaction Z-score (12.7 µg/ml, genetic background: ΔsoxS) | promoter activity interaction Z-score (25.3 µg/ml, genetic background: wild type) | promoter activity interaction Z-score (25.3 µg/ml, genetic background: ΔmarA) | promoter activity interaction Z-score (25.3 µg/ml, genetic background: Δrob) | promoter activity interaction Z-score (25.3 µg/ml, genetic background: ΔsoxS) |
| --- | --- | --- | --- | --- | --- | --- | --- | --- | --- | --- | --- | --- | --- | --- | --- | --- | --- | --- | --- | --- | --- | --- | --- | --- | --- | --- | --- | --- | --- | --- | --- | --- |
| COc1cccc2c1C(=O)c1c(O)c3c(c(O)c1C2=O)C[C@@](O)(C(=O)CO)C[C@@H]3O[C@H]1C[C@H](N)[C@H](O)[C@H](C)O1 [Doxorubicin] | 0.237 ± 0.34 | -0.264 ± 0.2 | -0.254 ± 0.1 | 0.0277 ± 0.11 | -0.0763 ± 0.21 | 0.0102 ± 0.26 | -0.188 ± 0.032 | 0.0987 ± 0.23 | 0.0323 ± 0.31 | -0.148 ± 0.1 | -0.236 ± 0.064 | 0.0249 ± 0.092 | -0.0695 ± 0.11 | -0.158 ± 0.16 | -0.24 ± 0.021 | -0.0671 ± 0.12 | – | – | – | – | – | – | – | – | – | – | – | – | – | – | – | – |
| Cc1cc(NS(=O)(=O)c2ccc(N)cc2)no1 [Sulfamethoxazole] | – | – | – | – | – | – | – | – | – | – | – | – | – | – | – | – | 0.00674 ± 0.34 | 0.0321 ± 0.081 | 0.113 ± 0.29 | -0.135 ± 0.18 | 0.078 ± 0.084 | 0.138 ± 0.34 | 0.302 ± 0.037 | 0.0733 ± 0.34 | 0.411 ± 0.27 | 0.542 ± 0.015 | 0.6901 ± 0.0031 | 0.275 ± 0.14 | 0.782 ± 0.098 | 1.15 ± 0.06 | 1.2 ± 0.13 | 1.31 ± 0.61 |
